# PubChem BioAssay (NCI)
# This is part of a sample that, as a whole, favours compounds with a hit. Of some 83,000 tested, about 20% had one in any assay.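 Activity criterion: percent growth below 10, measured after cells in 96-well plates were exposed to a single compound concentration for 48 hours.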 Unmarked numbers belong to inactive results. Activity calls are given as the source filed them.
# Assays:
# Assay in all cases: NCI-60 one-dose screen, 48 h (100 = growth as untreated, 0 = no growth, -100 = all killed)
# Details in all cases: 10 µM unless noted
# BT-549 breast = test system: BT-549 breast
# MDA-MB-435 melanoma = test system: MDA-MB-435 melanoma
# SW-620 colon = test system: SW-620 colon
# MCF7 breast = test system: MCF7 breast
# HCT-116 colon = test system: HCT-116 colon
# HCC-2998 colon = test system: HCC-2998 colon
# KM12 colon = test system: KM12 colon
SMILES,growth (BT-549 breast),growth (MDA-MB-435 melanoma),growth (SW-620 colon),growth (MCF7 breast),growth (HCT-116 colon),growth (HCC-2998 colon),growth (KM12 colon)
COc1ccc(C2NC(=O)Nc3ccccc32)c(OC)c1 (stereo not drawn),109%,101%,114%,84.6%,104%,92.7%,110%
CCCC(=O)N1CCCCC1CC (stereo not drawn),100%,,93.8%,103%,116%,115%,108%
Cc1ccc(C)c2c1CCC2C(C)C (stereo not drawn),100%,108%,106%,107%,96%,101%,101%
CCc1ccccc1NC(=O)c1sc2nc3c(cc2c1N)CCCC3,48.4%,1.18% (active),26.7%,19.8%,18.7%,78.9%,27.9%
COc1ccc(C(=O)/C=C/c2cc(-c3cc(OC)c(OC)c(OC)c3)n[nH]2)cc1OC,-51.6% (active),-71.6% (active),-64% (active),-39.6% (active),-88.7% (active),-77.2% (active),-86.7% (active)
C=C1CC[C@@H](C(=O)OC)Cc2nc(C)ccc21,122%,103%,102%,98%,110%,101%,108%
C/C(=N\NC(=O)C(C)SC(C)C(=O)N/N=C(\C)c1cccnc1)c1cccnc1 (stereo not drawn),106%,106%,96.9%,95.7%,110%,106%,107%
O=C1c2ccccc2C(=Cc2ccccc2)c2ccccc21,-3.95% (active),-56.4% (active),12.6%,,5.11% (active),-45.7% (active),-26.6% (active)
COc1ccccc1CNc1nc(N)nc2[nH]c3ccc(O)cc3c12,62.8%,-27.6% (active),25.9%,19.2%,31%,67%,22.4%
Cn1cc(-c2nc(-c3c[nH]c4ncccc34)cs2)c2cc(Br)ccc21,99.8%,79.8%,95.8%,35.3%,64.4%,99.8%,62.5%
Cn1c(=O)c2c(ncn2CC(=O)Nc2ccc(S(N)(=O)=O)cc2)n(C)c1=O,92.8%,108%,103%,98.6%,92.7%,114%,101%
CC(C)(C)c1ccc(OCCCCCCCN2CCNCC2)cc1,69.7%,50.8%,-31.9% (active),-20.1% (active),-1.04% (active),-4.86% (active),36.1%
CCN1CCN(C(=O)[C@]23CCC(C)(C)C[C@H]2C2=CC[C@@H]4[C@@]5(C)CC/C(=N/O)C(C)(C)[C@@H]5CC[C@@]4(C)[C@]2(C)CC3)CC1,87.2%,66.1%,22.4%,37.5%,19%,90.4%,72.1%
COc1ccc2c(c1)c1nc3cc(C)c(C)cc3nc1n2CCN(C)C,56%,18.1%,-66.1% (active),-69.9% (active),-70.1% (active),20.5%,18%
C=C(C)[C@@H]1CC[C@]2(C(=O)OC)CC[C@]3(C)[C@H](CC[C@@H]4[C@@](C)(CC/C(N)=N/O)[C@H](C(=C)C)CC[C@]43C)[C@@H]12,97.8%,101%,97.4%,88.3%,89.8%,96.3%,99.1%
